Inconclusive results are not listed. Values without a mark were called inactive. Calls of active or inactive are those of the source. Unless noted, calls come from the whole dose curve; as a rule, active = well fitted curve in the direction sought with a large enough effect in the repeat runs; inconclusive = weak or mixed curves; inactive = no such curve, though single readings can be large; an effect the other way counts as inactive or inconclusive.

Assay [1] deals with Aryl hydrocarbon receptor (Homo sapiens) (UniProt P35869). As to the kind of experiment: qHTS assay to identify small molecule that activate the aryl hydrocarbon receptor (AhR) signaling pathway (AID 743085).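 For activation: HG2L7.5c1 human HepG2 liver cells with stably integrated DRE-driven firefly reporter; series mostly up to about 70 µM.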 Note: nearly all actives have a fitted effect of over 15% in size. Note: potency is the fitted concentration of half-maximal effect. The procedure, abridged: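 A multiplexed format paired cell viability (CellTiter-Fluor fluorescence) with AhR-dependent luciferase output (ONE-Glo luminescence) in the same wells of HepG2 DRE-luc cells after 24 h compound exposure at 37C.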
Sequence of Aryl hydrocarbon receptor (Homo sapiens) (P35869 whole entry, looked up): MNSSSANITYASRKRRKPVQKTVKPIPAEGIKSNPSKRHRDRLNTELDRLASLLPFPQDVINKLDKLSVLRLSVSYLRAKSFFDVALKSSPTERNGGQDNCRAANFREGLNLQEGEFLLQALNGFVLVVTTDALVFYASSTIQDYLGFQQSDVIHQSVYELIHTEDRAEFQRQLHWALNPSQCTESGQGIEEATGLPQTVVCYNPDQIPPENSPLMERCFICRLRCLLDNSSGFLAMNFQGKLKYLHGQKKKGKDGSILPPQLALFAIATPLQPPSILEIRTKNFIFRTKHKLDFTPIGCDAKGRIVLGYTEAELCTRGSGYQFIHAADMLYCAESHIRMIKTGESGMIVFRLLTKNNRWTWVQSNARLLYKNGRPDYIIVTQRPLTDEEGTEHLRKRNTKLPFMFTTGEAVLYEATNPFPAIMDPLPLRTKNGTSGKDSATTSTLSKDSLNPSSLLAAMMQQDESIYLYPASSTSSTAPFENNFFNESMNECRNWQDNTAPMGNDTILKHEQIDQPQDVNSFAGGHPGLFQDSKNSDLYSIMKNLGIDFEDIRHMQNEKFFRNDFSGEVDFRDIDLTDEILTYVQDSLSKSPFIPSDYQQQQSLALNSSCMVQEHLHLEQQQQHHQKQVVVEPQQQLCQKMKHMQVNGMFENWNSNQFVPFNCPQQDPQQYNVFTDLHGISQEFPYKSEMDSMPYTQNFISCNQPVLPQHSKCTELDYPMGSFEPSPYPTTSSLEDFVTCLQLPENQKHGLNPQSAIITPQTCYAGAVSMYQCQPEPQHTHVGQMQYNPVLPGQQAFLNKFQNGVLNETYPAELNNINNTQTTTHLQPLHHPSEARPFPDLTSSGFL
In general terms: In qHTS, concentration-response curves come from the screen itself.

Assay [2] can be described thus: qHTS assay to identify small molecule that activate the aryl hydrocarbon receptor (AhR) signaling pathway - cell viability counter screen (AID 743086).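 Note: HepG2 liver cells carrying the AhR DRE luciferase reporter; series mostly up to about 70 µM; nearly all actives have a fitted effect of over 45% in size.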 The gist of the method: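 HepG2-AhR-luc (HG2L7.5c1) cells, 4000/well, treated 24 h at 37 C with compound; viability measured as CellTiter-Fluor fluorescence after 30 min in the same wells as the luciferase read.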

Assay [3] deals with Peroxisome proliferator-activated receptor gamma (Homo sapiens) (UniProt P37231). Description: qHTS assay to identify small molecule agonists of the peroxisome proliferator-activated receptor gamma (PPARg) signaling pathway (AID 743094; active = well fitted activation curve with a large enough effect in the signal ratio in the repeat runs, not every such curve was filed as active; the % refers to the signal ratio). The gist of the method: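 Reporter activation was scored by fluorescence of cleaved LiveBLAzer B/G substrate (1 h, room temperature) in PPARg-bla HEK293H cells previously treated 17 h at 37C with DMSO-dissolved compounds.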
Sequence of Peroxisome proliferator-activated receptor gamma (Homo sapiens) (P37231 whole entry, looked up): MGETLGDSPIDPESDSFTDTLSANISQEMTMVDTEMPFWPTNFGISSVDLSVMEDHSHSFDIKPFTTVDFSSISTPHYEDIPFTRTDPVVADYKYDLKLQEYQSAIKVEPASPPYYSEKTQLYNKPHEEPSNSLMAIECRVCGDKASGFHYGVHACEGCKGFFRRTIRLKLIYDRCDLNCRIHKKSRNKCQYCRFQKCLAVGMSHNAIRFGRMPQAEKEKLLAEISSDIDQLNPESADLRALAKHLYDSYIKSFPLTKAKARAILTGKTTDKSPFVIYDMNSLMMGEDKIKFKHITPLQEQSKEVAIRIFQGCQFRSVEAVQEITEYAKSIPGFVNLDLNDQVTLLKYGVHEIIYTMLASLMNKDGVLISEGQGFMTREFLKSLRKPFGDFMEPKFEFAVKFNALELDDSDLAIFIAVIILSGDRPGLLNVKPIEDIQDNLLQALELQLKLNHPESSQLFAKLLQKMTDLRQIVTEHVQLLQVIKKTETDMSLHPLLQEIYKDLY

The nature of assay [4]: qHTS assay for small molecule agonists of the antioxidant response element (ARE) signaling pathway - cell viability counter screen (AID 743203; calls by dose curve; note: nearly all actives have a fitted effect of over 55% in size). The gist of the method:
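Viability counter screen: stably transfected ARE-bla HepG2 line, 16 hrs compound exposure at 37C/5% CO2, ATP-based CellTiter-Glo luminescence measured in the reporter wells.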

The nature of assay [5]: qHTS assay for small molecule activators of the heat shock response signaling pathway - cell viability counter screen (AID 743209). Note: nearly all actives have a fitted effect of over 50% in size. The procedure, abridged:
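Viability of HSE-bla HeLa cells is measured with CellTiter-Glo in the wells already used for the reporter read. Compound exposure lasts 5 h at 37 C, and luminescence is read after 30 min at room temperature.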

Assay [6] can be described thus: qHTS assay to identify small molecule agonists of the peroxisome proliferator-activated receptor delta (PPARd) signaling pathway - cell viability counter screen (AID 743211). Note: nearly all actives have a fitted effect of over 55% in size. The procedure, abridged: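 Tox21 library compounds, delivered in DMSO, were incubated 17 h with PPARd-bla HEK293H cells; cytotoxicity was taken from CellTiter-Glo luminescence read 30 min after reagent addition.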

Assay [7] deals with Peroxisome proliferator-activated receptor delta (Homo sapiens) (UniProt Q03181). As to the kind of experiment: qHTS assay to identify small molecule agonists of the peroxisome proliferator-activated receptor delta (PPARd) signaling pathway (AID 743212; calls by dose curve). The procedure, abridged: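 Read-out: beta-lactamase FRET fluorescence after 2 h room-temperature incubation with LiveBLAzer B/G substrate. Cells were HEK293H carrying a UAS-bla reporter for PPARd, treated at 37 C with DMSO-dissolved compounds.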
Sequence of Peroxisome proliferator-activated receptor delta (Homo sapiens) (Q03181 whole entry, looked up): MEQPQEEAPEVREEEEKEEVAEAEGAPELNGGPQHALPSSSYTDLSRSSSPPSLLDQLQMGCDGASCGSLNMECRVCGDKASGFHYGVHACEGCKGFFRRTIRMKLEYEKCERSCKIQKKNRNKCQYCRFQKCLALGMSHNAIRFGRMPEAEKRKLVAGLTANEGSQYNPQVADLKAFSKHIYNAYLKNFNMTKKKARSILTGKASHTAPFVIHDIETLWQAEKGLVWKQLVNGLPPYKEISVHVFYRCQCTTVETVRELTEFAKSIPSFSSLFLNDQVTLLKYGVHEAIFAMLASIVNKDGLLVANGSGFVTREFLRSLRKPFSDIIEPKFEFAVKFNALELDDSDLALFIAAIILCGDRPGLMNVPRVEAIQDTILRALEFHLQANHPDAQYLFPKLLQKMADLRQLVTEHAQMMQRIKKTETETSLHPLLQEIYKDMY

Assay [8] has the same target. As to the kind of experiment: qHTS assay to identify small molecule antagonists of the peroxisome proliferator-activated receptor delta (PPARd) signaling pathway (AID 743215; active = well fitted inhibition curve with a large enough effect in the signal ratio in the repeat runs, not every such curve was filed as active; the % refers to the signal ratio;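 note: cells stimulated with agonist L165041 at 300 nM final during compound exposure; series mostly up to about 62 µM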). The gist of the method: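 Plated HEK293H PPARd-bla cells rested 5 h at 37 C and 5% CO2. Compound, then agonist L165041 at 300 nM final, was added; 17 h at 37 C followed. Substrate loading, 2 h room temperature, fluorescence measured.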

In assay [9] the target is Bile acid receptor (Homo sapiens) (UniProt Q96RI1). Description: qHTS assay to identify small molecule antagonists of the farnesoid-X-receptor (FXR) signaling pathway (AID 743217; active = well fitted inhibition curve with a large enough effect in the signal ratio in the repeat runs, not every such curve was filed as active; the % refers to the signal ratio). The procedure, abridged:
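Screen of the Tox21 10K library in quantitative HTS format using FXR-UAS-bla HEK 293T reporter cells. Agonist chenodeoxycholic acid, 50 uM final, added with compounds; 16 h incubation at 37 °C; beta-lactamase FRET fluorescence measured.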

Assay [10] is described as follows: qHTS assay to identify small molecule agonists of the farnesoid-X-receptor (FXR) signaling pathway - cell viability counter screen (AID 743218). Note: nearly all actives have a fitted effect of over 45% in size. The procedure, abridged: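 Viability of FXR-bla HEK 293T cells is measured by ATP-based CellTiter-Glo luminescence following 16 h compound treatment at 37 C and a prior 2 h room-temperature beta-lactamase substrate step.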

Assay [11] concerns the target Bile acid receptor (Homo sapiens) (UniProt Q96RI1). As to the kind of experiment: qHTS assay to identify small molecule agonists of the farnesoid-X-receptor (FXR) signaling pathway (AID 743220; active = well fitted activation curve with a large enough effect in the signal ratio in the repeat runs, not every such curve was filed as active; the % refers to the signal ratio). The procedure, abridged: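 FXR-UAS-bla HEK 293T cells carrying a UAS-driven beta-lactamase reporter were plated for 5 h at 37C/5% CO2, then exposed to DMSO-dissolved Tox21 10K compounds for 16 h at 37C. A LiveBLAzer B/G FRET substrate was loaded for 2 h at room temperature before fluorescence reading.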

Assay [12] in a line: qHTS assay to identify small molecule antagonists of the farnesoid-X-receptor (FXR) signaling pathway - cell viability counter screen (AID 743221; active = well fitted cell-killing curve with a large enough effect in the repeat runs, not every such curve was filed as active; note: nearly all actives have a fitted effect of over 50% in size). The gist of the method:
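Cytotoxicity is taken from ATP luminescence (CellTiter-Glo, 30 min, room temperature) in FXR-bla HEK 293T cells previously incubated 16 h at 37 C with compound and chenodeoxycholic acid at 50 uM final.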

Assay [13] addresses Vitamin D3 receptor (Homo sapiens) (UniProt P11473). Description: qHTS assay to identify small molecule agonists of the vitamin D receptor (VDR) signaling pathway (AID 743222; calls by dose curve). The procedure, abridged: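 Fluorescence from cleaved LiveBLAzer B/G FRET substrate served as readout. VDR-bla cells had been treated 16 h at 37C with test compounds in DMSO, following a 4 h settling period, and substrate was loaded for 2 h at RT.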

For assay [14] the target is unchanged. As to the kind of experiment: qHTS assay to identify small molecule antagonists of the vitamin D receptor (VDR) signaling pathway (AID 743223; active = well fitted inhibition curve with a large enough effect in the signal ratio in the repeat runs, not every such curve was filed as active; the % refers to the signal ratio). The procedure, abridged:
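Quantitative HTS in VDR-bla reporter cells stimulated with 1alpha,25-dihydroxyvitamin D3, 3 nM final. Compound exposure 16 h, 37C, 5% CO2. Read-out: beta-lactamase FRET substrate fluorescence, 2 h RT.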

Assay [15] can be described thus: qHTS assay to identify small molecule agonists of the vitamin D receptor (VDR) signaling pathway - cell viability counter screen (AID 743224). Note: series mostly up to about 63 µM; nearly all actives have a fitted effect of over 50% in size. The procedure, abridged:
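Compounds were pin-transferred onto VDR-bla cells plated 4 h earlier; following 16 h incubation at 37C, cell viability was quantified by CellTiter-Glo luminescence after 30 min at room temperature.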

The nature of assay [16]: qHTS assay to identify small molecule antagonists of the peroxisome proliferator-activated receptor gamma (PPARg) signaling pathway - cell viability counter screen (AID 743194). Note: nearly all actives have a fitted effect of over 55% in size. The procedure, abridged: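 Cytotoxicity counter screen in PPARg-bla HEK293H cells, same wells as reporter assay. Compounds plus 50 nM rosiglitazone (final) for 17 h at 37 C, then viability read by CellTiter-Glo luminescence.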

Assay [17] in a line: qHTS assay for small molecule agonists of the antioxidant response element (ARE) signaling pathway (AID 743202; active = well fitted activation curve with a large enough effect in the signal ratio in the repeat runs, not every such curve was filed as active; the % refers to the signal ratio). The procedure, abridged:
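HepG2 ARE-bla reporter line, 2,000 cells/well; 5 h preincubation 37 C/5% CO2; compound (DMSO) 16 h 37 C; B/G FRET substrate 2 h RT; fluorescence intensity.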

The nature of assay [18]: qHTS assay for small molecule activators of the heat shock response signaling pathway (AID 743210; active = well fitted activation curve with a large enough effect in the signal ratio in the repeat runs, with a control signal flat, not every such curve was filed as active; the % refers to the signal ratio;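 note: HeLa cells with beta-lactamase reporter driven by heat shock elements; series mostly up to about 63 µM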). The gist of the method:
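Beta-lactamase reporter read-out: FRET substrate fluorescence after 2.5 h at RT, following 5 h compound treatment at 37 C of HeLa cells carrying HSE-driven bla reporter; quantitative HTS format.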

Assay [19] in a line: qHTS assay to identify small molecule antagonists of the peroxisome proliferator-activated receptor delta (PPARd) signaling pathway - cell viability counter screen (AID 743213). Note: nearly all actives have a fitted effect of over 50% in size. The procedure, abridged: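 In this counter screen, HEK293H cells carrying a UAS-beta-lactamase reporter are co-treated with test compounds and 300 nM L165041 (final) for 17 h at 37 C; cell viability is quantified by CellTiter-Glo luminescence.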

Assay [20] concerns the target Peroxisome proliferator-activated receptor gamma (Homo sapiens) (UniProt P37231). Description: qHTS assay to identify small molecule antagonists of the peroxisome proliferator-activated receptor gamma (PPARg) signaling pathway (AID 743191; calls by dose curve; note: series mostly up to about 63 µM; nearly all actives have a fitted effect of over 30% in size). The procedure, abridged: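 GeneBLAzer PPARg UAS-bla HEK293H cells, 5 h post-plating, exposed to compounds 17 h at 37C. LiveBLAzer B/G FRET substrate added for 1 h at room temperature; beta-lactamase reporter read by fluorescence intensity.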

Sequence of Bile acid receptor (Homo sapiens) (Q96RI1 whole entry, looked up): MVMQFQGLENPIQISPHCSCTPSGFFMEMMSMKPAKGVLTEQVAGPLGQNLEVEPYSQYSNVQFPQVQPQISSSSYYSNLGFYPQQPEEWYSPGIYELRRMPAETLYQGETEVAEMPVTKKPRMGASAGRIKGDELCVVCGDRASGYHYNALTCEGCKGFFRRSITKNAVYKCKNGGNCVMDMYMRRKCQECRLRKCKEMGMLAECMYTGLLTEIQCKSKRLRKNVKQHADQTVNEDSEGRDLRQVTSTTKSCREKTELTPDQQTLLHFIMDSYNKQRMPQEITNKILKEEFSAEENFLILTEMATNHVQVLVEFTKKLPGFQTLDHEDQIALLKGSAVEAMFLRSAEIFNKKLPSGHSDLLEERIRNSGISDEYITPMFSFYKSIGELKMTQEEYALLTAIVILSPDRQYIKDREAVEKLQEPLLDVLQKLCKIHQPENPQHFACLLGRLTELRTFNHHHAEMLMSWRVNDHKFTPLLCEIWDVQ
Sequence of Vitamin D3 receptor (Homo sapiens) (P11473 whole entry, looked up): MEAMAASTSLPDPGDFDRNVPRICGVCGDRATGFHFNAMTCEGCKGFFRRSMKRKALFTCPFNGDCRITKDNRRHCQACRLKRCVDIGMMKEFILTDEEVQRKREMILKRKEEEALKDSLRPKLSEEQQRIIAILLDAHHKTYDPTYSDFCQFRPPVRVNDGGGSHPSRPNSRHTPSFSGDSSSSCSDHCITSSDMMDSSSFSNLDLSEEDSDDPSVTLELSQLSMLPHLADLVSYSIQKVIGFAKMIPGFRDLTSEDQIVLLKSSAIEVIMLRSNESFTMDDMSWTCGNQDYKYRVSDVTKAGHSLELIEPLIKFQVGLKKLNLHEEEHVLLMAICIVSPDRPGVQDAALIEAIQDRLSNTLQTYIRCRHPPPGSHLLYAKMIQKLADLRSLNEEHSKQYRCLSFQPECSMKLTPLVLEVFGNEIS

Turning to `CC(C)OC(=O)CCC(=O)OC(C)C`, the Potency entry in assay [1], in assay [2], in assay [3] and in assay [5] was “inactive” in each case. Moreover, the call in assay [4], in assay [6], in assay [7], in assay [8], in assay [9] and in [10] was inactive. Further, the outcome in assay [11], in [12], in assay [13], in assay [14] and in [15] was inactive.

As for `C[C@@H](O)C(=O)O`, the Potency entry in assay [1], in assay [2], in assay [17] and in assay [5] was “inactive” throughout. In addition, the result in [16], in [4], in assay [18], in assay [6], in assay [7] and in assay [19] was inactive. For the same compound, the call in [9], in assay [10], in [11], in [12], in [13] and in [15] was inactive.

On to `CC(=O)OC(C)=O`, for which the Potency entry in [2], in [3], in assay [17] and in assay [5] was “inactive” throughout. Moreover, the compound was called inactive in assay [20], in [16], in [4], in [6], in assay [19] and in [12]. In addition, the call in assay [13], in assay [14] and in assay [15] was inactive.

`CC1c2ccccc2CN1NC(=O)c1ccc(Cl)c(S(N)(=O)=O)c1` (stereo not given): the Potency result in [2], in assay [3], in [17] and in [5] was “inactive” in each case. For the same compound, the compound was classed as inactive in [20], in [16], in assay [4], in assay [6], in assay [7] and in [19]. Further, the compound was called inactive in assay [9], in [10], in assay [11], in [12], in assay [13] and in assay [14].

In the case of `CCCc1ccc(O)cc1`, the Potency entry in [2], in [3], in [17] and in [5] was “inactive” throughout. In addition, the outcome in assay [20], in assay [16], in [4], in assay [18], in [6] and in assay [7] was inactive. For the same compound, the call in [19], in assay [8], in [9], in [10], in [11] and in assay [12] was inactive. Further, the compound was classed as inactive in assay [13], in [14] and in assay [15].

In the case of `CC(C)(CO)C(O)C(=O)NCCCO` (stereo not given), the Potency result in assay [1], in assay [2], in assay [17] and in assay [5] was “inactive” throughout. Moreover, the compound was called inactive in assay [16], in assay [18], in assay [6], in assay [7], in assay [19] and in assay [8]. In addition, the result in [9], in assay [10], in assay [11], in assay [12], in assay [13] and in assay [14] was inactive.

Turning to `OCC(O)CN1CCN(c2ccccc2)CC1` (stereo not given), the Potency entry in assay [1], in assay [3], in [17] and in assay [5] was “inactive” in each case. The result in assay [20], in assay [4], in assay [18], in assay [7], in assay [19] and in [9] was inactive. The compound was classed as inactive in assay [10], in [11] and in assay [12].

In the case of `CCO[Si](CC)(OCC)OCC`, the Potency entry in assay [1], in assay [2], in assay [17] and in assay [5] was “inactive” throughout. Moreover, the compound was classed as inactive in [16], in [4], in [18], in assay [6], in [7] and in assay [19]. In addition, the outcome in [12], in assay [13] and in assay [15] was inactive.

On to `c1ccc(B(c2ccccc2)c2ccccc2)cc1`, for which the Potency in assay [1] is 30.6 µM (active). The Potency result in [2], in assay [3] and in [5] was “inactive” each time. The compound was called inactive in assay [4], in assay [6], in assay [7], in assay [9], in [10] and in assay [11]. Besides, the result in assay [12], in assay [13], in [14] and in assay [15] was inactive.

Source of the values: PubChem BioAssay (Tox21).
